TRPML1 blocker: inhibitors of human TRPML1 channel. activity change, negative = inhibition, % (test concentration not listed). hit rate 0.02% among 390,000. AID 624415. Q9GZU1. TRPML1-inducible cells, Ca2+ dye fluorescence, FDSS; stronger effect = lower value; inhibition of EC80 agonist-evoked calcium signal; in the data active = activity change below about -50%; inconclusive = between about -30% and that limit;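 also: stimulus is agonist 54-4 at its EC80 concentration; % is scaled to controls: 0 for no effect and ±100 for the full control effect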
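Tet-induced TRPML1-DL cells loaded with Ca8 no-wash calcium dye were read kinetically on FDSS. Compound addition was followed by EC80 agonist 54-4 (4 uM final); inhibition was read over 110 s.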
Vif-A3F inh: inhibitors of Vif-A3F interaction; HeLa A3F-eYFP + Vif (tagged APOBEC3F with the HIV-1 protein that degrades it), YFP fluorescence increase; Potency, µM (titrated, usually from 46.1 µM), inactives show at the top dose activity, negative = active; hit rate 0.2% among 390,000; AID 602313; also: potency is read from the fitted curve at half-maximal effect; % of control where 0% means no effect; nearly all actives have a fitted effect of over 65% in size
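Fluorescence increase (Ex 488/Em 500-530) after overnight compound treatment at 37 deg C flags inhibition of Vif-driven A3F-eYFP loss in stable HeLa A3F-eYFP/Vif cells seeded overnight beforehand.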
TRPML1 ag: activates the human TRPML1 channel. activation, % (no concentration beside the values). hit rate 0.12% among 410,000. Q9GZU1. TRPML1-expressing cells, Ca2+ dye fluorescence, FDSS; in the data active = activation above about 50%; inconclusive = mostly about 30% to 49%; also: 0% is about no effect
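TRPML1-DL cells, Tet-induced overnight (~16 h, 37 degrees C), loaded 45-90 min at room temperature with Ca8 no-wash calcium dye plus quencher. FDSS fluorescence: 10 s baseline, compound pin-transfer, 110 s agonist read, then EC80 54-4 (4uM final) and 110 s antagonist read.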
Vif-APOBEC3G blk: Vif-A3G binding inhibition | hit rate 0.076% among 410,000 | Potency, µM (series often up to 46.1 µM), for inactives: at the highest dose activity, negative = active, usual class: inhibitors | HeLa A3G-eYFP + Vif (tagged APOBEC3G with the HIV-1 protein that degrades it), YFP fluorescence, overnight; also: potency is read from the fitted curve at half-maximal effect; % is scaled to controls: 0 for no effect and ±100 for the full control effect; nearly all actives have a fitted effect of over 60% in size
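Read-out is eYFP fluorescence (Ex 488/Em 500-530) from Vif-expressing HeLa A3G-eYFP cells; more signal means A3G escaped Vif-mediated degradation. Cells plated overnight, compound pinned in, incubated overnight at 37 deg C.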
GRP78 ERSR act: induces the endoplasmic reticulum stress response in human glioma cells; AID 602332; U87-MG GRP78 promoter luciferase reporter, 16 h; Potency, µM, for the others: at the top dose activation, hits mostly activators; hit rate 0.02% among 420,000; also: potency is read from the fitted curve at half-maximal effect; series mostly up to about 76 µM; % of control where 0% means no effect; nearly all actives have a fitted effect of over 35% in size
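Stably transfected U87-MG human glioma cells carrying a GRP78-based luminescent sensor were seeded at 1000 cells/well, pin-dosed with compounds and incubated 16 h. Luciferase reagent was then added, and end-point luminescence was read after 10 min at room temperature.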
12-LOX inh: blocks human arachidonate 12S-lipoxygenase. P18054. purified 12hLO, xylenol orange hydroperoxide absorbance. Potency, µM (doses to about 108 µM), for the others: top-dose activity change, negative = inhibition, actives largely listed as inhibitors. hit rate 1.1% among 580,000. AID 1671190; also: potency is read from the fitted curve at half-maximal effect; % is scaled to controls: 0 for no effect and ±100 for the full control effect
Target sequence (P18054 whole entry, looked up): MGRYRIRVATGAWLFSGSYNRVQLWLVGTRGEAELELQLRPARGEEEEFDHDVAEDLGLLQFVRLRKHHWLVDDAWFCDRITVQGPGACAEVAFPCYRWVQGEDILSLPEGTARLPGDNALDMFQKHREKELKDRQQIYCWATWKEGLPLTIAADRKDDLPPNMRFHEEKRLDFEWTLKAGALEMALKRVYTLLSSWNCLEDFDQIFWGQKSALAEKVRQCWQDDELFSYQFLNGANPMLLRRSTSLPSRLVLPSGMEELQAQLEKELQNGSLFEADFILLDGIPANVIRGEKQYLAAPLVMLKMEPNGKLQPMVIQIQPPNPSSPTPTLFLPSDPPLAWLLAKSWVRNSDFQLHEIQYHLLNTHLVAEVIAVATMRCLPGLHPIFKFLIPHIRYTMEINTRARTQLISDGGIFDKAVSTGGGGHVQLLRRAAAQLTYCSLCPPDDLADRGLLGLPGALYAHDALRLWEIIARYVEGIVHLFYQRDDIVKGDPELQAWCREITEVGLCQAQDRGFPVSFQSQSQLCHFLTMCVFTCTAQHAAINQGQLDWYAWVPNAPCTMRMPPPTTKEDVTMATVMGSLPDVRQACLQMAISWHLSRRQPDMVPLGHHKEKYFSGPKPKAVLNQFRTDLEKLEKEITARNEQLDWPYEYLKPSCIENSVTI
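Purified human 12hLO (150 nM final) in 25 mM Hepes, 0.01% Triton X-100, pH 7.0 was preincubated 15 min at room temperature with compound. Then 40 uM arachidonic acid was added, 30 min. Hydroperoxide was read by Fe-XO absorbance ratio 573/405 nm.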
An asterisk follows results filed as active; u = inconclusive; x = not tested or not shown; ! = not confirmed by another sample; [ ] = another dose, or the depositor's remark. The list is not random: actives were taken first. Their share in the collection is about 1.3%. Unless noted, calls follow the shape of the dose curve; as a rule, active = well fitted curve in the direction sought with a large enough effect; inconclusive = small, poorly fitted or top-dose-only effect, or another doubt; inactive = no such curve, though single readings can be large; an effect the other way counts as inactive or inconclusive.

SMILES | TRPML1 blocker | Vif-A3F inh | TRPML1 ag | Vif-APOBEC3G blk | GRP78 ERSR act | 12-LOX inh
COc1ccccc1CNC(=O)[C@H]1CN2CCC1C[C@@H]2Cn1cc(CO)nn1 (stereo not given in full) | x | x | x | x | x | -16%[176 µM]
COc1ccc(CCNCc2cc(OC)cc(OC)c2)cc1 | -3 | -1% | 0 | 1% | -3% | u
O=C(NCc1ccccc1)[C@H]1CN2CC[C@H]1C[C@@H]2Cn1cc(CO)nn1 | x | x | x | x | x | 6%[176 µM]
CCOC(=O)[C@]12Cc3ccc(C)cc3[C@H]1N(C1CCCCC1)C(=O)c1cc(OC)ccc12 | x | x | 0 | x | x | 56µM*
Cc1cccc(NC(=O)Oc2ccc(Cl)c3cccnc23)c1 | 21 | u | -1 | 1% | -1% | 40µM*
O=c1c2ccccc2nc(/C=C/c2ccccc2F)n1-c1ccccc1O | -7 | 1% | 3 | -19% | 2% | 11µM*
Cc1nc(-c2ccccc2Br)cc([C@H]2CN3CC[C@H]2C[C@@H]3CNC(=O)c2cccs2)n1 | x | x | x | x | x | 35µM*
CC[C@H]1CN2CC[C@H]1C[C@@H]2COC(=O)Nc1ccc(C(C)(C)C)cc1 | x | x | x | x | x | 45µM*
CCCCNC(=O)c1c(N)n(CCCOC)c2nc3ccccc3nc12 | 4 | -2% | 0 | -6% | 0% | u
Cc1[nH]c2ccccc2c1CCNCc1cccnc1 | -4 | -6% | 0 | -5% | -5% | u
CN(C)c1ccc(/C=C/C=C2/C(=O)NC(=O)N(c3ccccc3)C2=O)cc1 | -17 | 7.9µM* | 0 | u | u | 167%
O=C1NC(=O)N(c2ccccc2)C(=O)/C1=C/C=C/c1ccco1 | 2 | -18% | 3 | u | -14% | u
O=C1CC(=O)N(Cc2ccccc2)C(=S)N1 | 25 | -3% | 0 | -2% | -3% | 25µM*
COc1ccc2[nH]c(C)c(CCNCc3cn(C)c4ccccc34)c2c1 | 2 | -1% | 0 | -14% | -5% | 5.6µM*
COc1ccc(CCNCc2ccc(Br)cc2)cc1 | x | x | x | x | x | 22µM*
CN(C(=O)Oc1cccc2cccnc12)c1ccccc1 | 6 | 6% | 0 | 0% | -2% | 5%
COc1ccc(Cc2c(O)[nH]c(=S)[nH]c2=O)cc1 | -7 | 12% | 1 | 3% | -3% | 28µM*
COc1ccc([C@@H]2CN(C(=O)Cc3nonc3C)[C@@H]3C4CCN(CC4)[C@@H]32)cc1 | x | x | x | x | x | 2%
C/C(=C\c1ccc2c(c1)OCO2)[N+](=O)[O-] | x | x | x | x | x | 14µM*
Cc1cnc(C(=O)N2[C@H]3CC[C@@H]2c2cnc(-c4ccc(F)cc4)nc2C3)cn1 | x | x | x | x | x | 28%
CC(C)CCN1CCCC2(CC(c3cccnc3)=NO2)C1 (stereo not given) | x | x | x | x | x | 4%[12.5 µM]
CCOC(=O)C1(c2ccccc2)CCN(CCC(=O)Nc2ccc(OC)cc2)CC1 | -3 | -8% | 0 | 2% | -3% | -8%
O=C(COc1ccccc1)N1[C@H]2CC[C@@H]1c1cnc(-c3ccc(F)cc3)nc1C2 | x | x | x | x | x | 2%
COC1C(=O)N(c2cccc(F)c2)C12CCNCC2 (stereo not given) | x | x | x | x | x | 8%
Cc1ccccc1-n1c(/C=C/c2ccc(N(C)C)cc2)nc2ccccc2c1=O | -9 | u | u | 3.2µM* | -2% | -8%
SMILES | TRPML1 blocker | Vif-A3F inh | TRPML1 ag | Vif-APOBEC3G blk | GRP78 ERSR act | 12-LOX inh
COCCCn1c(=O)/c(=C\c2ccccc2OC(F)F)s/c1=C(/C#N)C(=O)NCCOC | -5 | 25µM* | 4 | -8% | -7% | 1%
CC(=O)NCCNC(=O)[C@H]1CN2CCC1C[C@@H]2Cn1cc(CSc2ccccc2)nn1 (stereo not given in full) | x | x | x | x | x | 9%
COc1ccc(CN2CCC3(CC(c4cccnc4)=NO3)C2)cc1 (stereo not given) | x | x | x | x | x | 9%[6.33 µM]
CN1C(=O)/C(=C/c2ccc(Cl)s2)C(=O)NC1=S | 6 | u | 0 | 0% | 4% | 4.5µM*
CC(C)c1nnc2ccc(N3CCN(C)CC3)nn12 | x | x | x | x | x | 39%
CCOC(=O)[C@]12Cc3cc(C)ccc3[C@H]1N(C1CCCCC1)C(=O)c1ccccc12 | x | x | 4 | x | x | 50µM*
CCOC(=O)C1(c2ccccc2)CCN(CCC(=O)Nc2cccc(Br)c2)CC1 | -8 | 7% | 1 | -20% | -4% | 20µM*
C[N+](C)(C)CC1CCC1 | x | x | x | x | x | 28µM*
Cc1ccc(S(=O)(=O)Oc2ccccc2C=C2C(=O)N(C)C(=O)N(C)C2=O)cc1 | 11 | -3% | 0 | -19% | 20% | 45µM*
COCCNC(=O)[C@H]1CN2CC[C@H]1C[C@@H]2Cn1cc(C2(O)CCCC2)nn1 | x | x | x | x | x | 26%[176 µM]
c1nc(N2CCOCC2)ncc1CN1CC[C@H]2CNC[C@H]21 | x | x | x | x | x | 4%
CC(C)CN1Cc2ccccc2-n2ccnc2C12CCN(C(=O)c1ccsc1)CC2 | x | x | x | x | x | 41%
COc1ccc(CNCCc2c(C)[nH]c3ccc(OC)cc23)c(F)c1 | x | x | x | x | x | 1.6µM*
COc1ccc(CCNCc2ccccc2)cc1 | 28 | 0% | 2 | -2% | -5% | u
Cc1nonc1CC(=O)N1C[C@H](O)[C@@H](N2CCC(O)CC2)C1 | x | x | x | x | x | 13µM*
Cc1ccc(-n2c(/C=C/c3ccco3)nc3ccccc3c2=O)cc1 | x | x | x | x | x | 16µM*
COc1ccc2c(c[n+](C)c3c4cc5c(cc4ccc23)OCO5)c1OC | x | x | x | x | -15% | 9.7µM*!
CC(C)(C)CC(=O)N1C[C@@H]2C[C@H](C1)c1ccc(NC(=O)Nc3cccc(F)c3)c(=O)n1C2 | x | x | x | x | x | 2%
C=CCN1C(=O)/C(=C/c2ccc(Br)s2)C(=O)NC1=S | x | u | x | u | -12% | 5.6µM*
Oc1cccc2cccnc12 | -24 | x | 1 | u | -4% | 9.3µM*!
COc1ccc(CCNCc2cccc(Br)c2)cc1 | x | x | x | x | x | 1.3µM*
COc1ccc(OC)c(N2C(=O)NC(=O)/C(=C/c3ccc([N+](=O)[O-])s3)C2=O)c1 | 10 | 6% | -1 | -22% | -5% | 40µM*
C=CCN(C)C[C@H]1CN2CC[C@H]1C[C@@H]2CNC(=O)c1ccc(N(C)C)cc1 | x | x | x | x | x | 63%[176 µM]
CCCCNC(=O)/C(C#N)=c1\s/c(=C\c2ccccc2OC(F)F)c(=O)n1CCCOC | -4 | 8.9µM* | 1 | u | -3% | -12%

High-throughput results as filed in PubChem BioAssay.
